Compound activity as filed in PubChem.
HepG2 viability: HepG2 cytotoxicity, counter-screen for TGF-b inhibitors | HepG2 CAGA-GFP viability, ATP luminescence, 18 h | Potency, µM (series often up to 46.1 µM), without a hit: at the top dose activity change, negative = cytotoxicity, hits mostly cytotoxic | actives 0.76% (n = 410,000)
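CellTiter-Glo luminescence gave cytotoxicity after 18 hours at 37 degrees C. The cells were HepG2 CAGA-GFP in 1% FBS DMEM, stimulated with 500 pg/mL TGF-beta after compound addition. %Activity was normalised to no-cell wells (complete cell-killing) and DMSO (no toxicity), and curves were fitted and classified.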
DT40 TDP1 CPT: DT40-hTDP1 cell growth loss with CPT; AID 686979; actives 12% (n = 420,000); chicken DT40 Tdp1-/-;hTDP1 cells + 20 nM CPT, ATP luminescence, 48 h; Potency, µM (series often up to 46.2 µM), for the others: at the highest dose activity change, negative = growth inhibition, usual class: inhibitors; also: % is scaled to controls: 0 for no effect and ±100 for the full control effect; nearly all actives have a fitted effect of over 55% in size
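Cell growth measured by CellTiter-Glo luminescence after a minimum 48 h, 37 C compound exposure with 20 nM CPT in Tdp1-knockout DT40 cells stably expressing hTDP1, seeded 400/well; qHTS titration format.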
TGFb SMAD3 inh: blocks TGF-b signaling; HepG2 CAGA-GFP TGF-b/SMAD3 reporter, GFP fluorescence, 18 h; TGF-beta stimulated, 500 pg/mL final; AID 588855; Potency, µM (top dose mostly 46.1 µM), without a hit: top-dose activity, negative = inhibition, actives largely listed as inhibitors; actives 1.2% (n = 410,000); also: % is scaled to controls: 0 for no effect and ±100 for the full control effect; nearly all actives have a fitted effect of over 65% in size
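Per well, imaged GFP fluorescence of HEPG2 CAGA-GFP cells gives the signal; cells get compound, then TGF-beta (500 pg/mL final), 18 h at 37 degrees C; %Activity versus -TGF-beta and +DMSO controls.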
DT40 TDP1 no CPT: qHTS for Inhibitors of human tyrosyl-DNA phosphodiesterase 1 (TDP1): qHTS in cells in absence of CPT. DT40 Tdp1-/- hTDP1 cells, no CPT, ATP luminescence, 48 h. Potency, µM (series often up to 46.2 µM), without a hit: top-dose activity change, negative = growth inhibition, usual class: inhibitors. actives 15% (n = 420,000). AID 686978, 2013; also: % is scaled to controls: 0 for no effect and ±100 for the full control effect; nearly all actives have a fitted effect of over 55% in size
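Chicken DT40 Tdp1-/- cells complemented with human TDP1, screened without camptothecin (DMSO vehicle only), 400 cells/well. Compounds pin-transferred, cells incubated at 37 °C for at least 48 hr. Growth read as ATP-dependent luminescence (CellTiter-Glo, 30 min at RT).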
ATXN viability: cell viability loss in ATXN counter-screen. actives 0.49% (n = 400,000). Potency, µM (top dose mostly 56.7 µM), hits mostly cytotoxic. S2 cells (HEK-293 line with an ATXN2-luciferase reporter) viability, CellTiter-Fluor protease fluorescence, 24 h; also: nearly all actives have a fitted effect of over 40% in size
ATXN2 expr inh: inhibitors of ATXN2 expression. HEK-293 ATXN2-luciferase reporter, luminescence, 24 h. Potency, µM (titrated, usually from 57 µM), for the others: at the highest dose activity change, negative = inhibition, hits mostly inhibitors. actives 0.72% (n = 360,000). AID 1745845; also: % is scaled to controls: 0 for no effect and ±100 for the full control effect; nearly all actives have a fitted effect of over 55% in size
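ATXN2-luciferase reporter cells (luciferase flanked by upstream and downstream ATXN2 gene portions) were treated 24 h at 37 °C with compounds at up to 57 uM. SteadyGlo luminescence gave expression; GF-AFC fluorescence gave viability.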
* marks the source's active call; other numbers are inactive results; i = inactive; ? = inconclusive; . = no result shown; [ ] = another dose, or the depositor's remark. This is a sample that favours compounds with a hit; in the whole collection about 17% have one here. Calls follow the shape of the dose curve; as a rule, active = well fitted curve in the direction sought with a large enough effect; inconclusive = small, poorly fitted or top-dose-only effect, or another doubt; inactive = no such curve, though single readings can be large; an effect the other way counts as inactive or inconclusive. Potency is read from the fitted curve at half-maximal effect.

SMILES	HepG2 viability	DT40 TDP1 CPT	TGFb SMAD3 inh	DT40 TDP1 no CPT	ATXN viability	ATXN2 expr inh
O=C(Nc1nc2c(s1)CCCC2)c1ccc(Br)s1	-31.7%	16.4µM*	-20.7%	29.1µM*	?	-23.0%
COc1ccc(C(=O)Nc2ccc(N3CCCC3)cc2)cc1Br	4.9%	?	-5.4%	?	i	2.3%
O=C(CC(=O)c1cc(Cl)ccc1O)c1ccccc1	11.2µM*	2.31µM*	?	4.61µM*	i	?
O=C(Nc1cccc(S(=O)(=O)N2CCCC2)c1)c1ccc(Cl)nc1	2.0%	4.61µM*	-17.0%	5.8µM*	i	?
Cc1cc(N2CCCCC2)nc2ccc(NC(=O)/C=C/c3ccccc3Cl)cc12	-21.4%	13µM*	22.2%	10.3µM*	i	-13.7%
CCC(c1nnnn1C(C)(C)CC)N(CCCN1CCOCC1)Cc1cc2cccc(C)c2[nH]c1=O (centres undefined)	-25.2%	14.1µM*	?	?	i	3.0%
CCOc1ccc(CNS(=O)(=O)c2ccc3c(c2)CCCN3C(C)=O)cc1OC	-14.8%	?	-25.8%	18.4µM*	i	-10.6%
CCOC(=O)Nc1cccc(OCC(=O)Nc2ccccc2OC)c1	-1.8%	-21.4%	3.8%	?	i	-16.0%
CC1Cc2ccccc2N1C(=O)CSc1nc2c(c(=O)n(C)c(=O)n2C)n1Cc1ccccc1 (centres undefined)	-18.1%	23.1µM*	-9.6%	20.6µM*	?	?
OCCN1CCN(c2ncnc3sc4c(c23)CCCC4)CC1	-0.5%	?	22.2%	?	i	.
CNc1nc2ccccc2n1/N=C/c1cccc(OC)c1OC	-25.1%	?	2.9%	20.6µM*	i	5.6%
FC(F)(F)c1cnc(-c2cc3c(c(OCC4CCCO4)c2)OCCN(Cc2cccn2-c2nccs2)C3)c(Cl)c1 (centres undefined)	.	14.7%[9.04 µM]	.	-6.9%	i	.
COC(=O)CCCCCCCCC(O)CN(C)C (centres undefined)	-11.2%	?	0.5%	16.4µM*	i	3.3%
Brc1ccc2c(c1)C(c1ccc(N3CCOCC3)cc1)=NNC(c1cccs1)=N2	-25.2%	?	-9.4%	20.6µM*	i	-2.0%
Cc1cc(/C=C2\SC(=S)N(C)C2=O)c(C)n1-c1ccc(O)cc1	-92.3%	?	?	?	?	?
Cc1ccc(NC(=O)/C=C/c2ccccc2Cl)cc1Cl	-22.9%	-19.3%	-13.6%	-21.9%	i	5.3%
CNC(=S)N/N=C/c1ccc(N(C)C)cc1	5.9%	5.1%	0.0%	?	i	32.8%
COc1ccccc1C(=O)Nc1c(C(=O)c2ccccc2)oc2ccccc12	-7.4%	18.4µM*	-16.6%	?	i	9.0%
CC(c1ccccc1)N1CC(C(=O)Nc2nccs2)CC1=O (centres undefined)	-1.3%	3.1%	-4.9%	-6.7%	i	-8.0%
O=c1c(CCc2ccccc2)nc2cnc(N3CCOCC3)nc2n1Cc1ccc(F)cc1	.	-13.3%	.	-2.5%	.	.
Cc1ccc(-n2c(=O)c3cccnc3n2CC(=O)Nc2cccc(C)c2C)cc1	-31.4%	?	-29.0%	?	?	?
Cc1cc(C)[n+](-c2ccc(Oc3ccccc3)c(S(=O)(=O)[O-])c2)[nH]1	12.7%	?	-11.5%	-18.3%	i	-14.1%
COc1cccc(/C=N/NC(=O)Cn2cnc3c2c(=O)n(C)c(=O)n3C)c1OC	-1.9%	-6.6%	-0.9%	0.2%	i	1.5%
O=C(c1cc(COc2c(F)cccc2F)on1)N1CCC(c2ccccc2F)C1 (centres undefined)	-26.6%	-0.8%	-10.3%	?	i	0.0%
CC(C)c1nc2ccccn2c1NC1CCCCC1	-20.0%	-28.3%	3.3%	?	i	-30.0%
SMILES	HepG2 viability	DT40 TDP1 CPT	TGFb SMAD3 inh	DT40 TDP1 no CPT	ATXN viability	ATXN2 expr inh
N/C(=N\c1nc2ccccc2o1)NC(=O)c1ccc(F)cc1	-27.3%	13µM*	-3.1%	13µM*	i	-11.5%
CCOC(=O)Nc1c(C(=O)OC)[nH]c2cc(OC)ccc12	-67.8%	?	?	20.6µM*	i	18.9%
COC(=O)CC(=O)CSc1nc2cc(C(=O)NCC(C)C)ccc2c(=O)n1CCc1ccccc1	-3.0%	?	-29.0%	20.6µM*	i	-9.7%
CCCn1nc(C(=O)NNC(=O)c2cccc(C)c2)c2ccccc2c1=O	-17.6%	-1.1%	-24.8%	-27.2%	i	1.2%
Cc1nc2nc(NCc3cccc(Cl)c3)[nH]n2c(=O)c1Cc1ccccc1	-3.1%	-12.3%	1.6%	?	i	7.0%
NC1=NC(=O)/C(=C/c2ccccc2OCC(=O)Nc2ccc(F)cc2)S1	7.6%	-9.0%	11.2%	5.9%	i	?
C(=C\c1c[nH]c2ccccc12)/c1nccc2ccccc12	11.2µM*	?	?	?	.	.
CCOc1ccc(S(=O)(=O)Nc2ccc(C(=O)NCC(c3ccco3)N3CCCCC3)cc2)cc1 (centres undefined)	-4.7%	?	-0.2%	?	i	9.4%
COC(=O)c1ccccc1S(=O)(=O)N1CCC(C(=O)NCc2ccccn2)CC1	-37.6%	0.4%	-10.9%	4.9%	i	.
CN(Cc1ccccc1)S(=O)(=O)c1nnc(NC(=O)c2cccc(Cl)c2)s1	-29.7%	14.6µM*	-34.2%	13µM*	.	.
C[C@H](NC(=O)[C@@H]1CSC2c3ccccc3C(=O)N21)C(=O)NCc1c(F)cccc1Cl (some centres undefined)	10.5%	?	-19.1%	?	i	.
N#Cc1nc(-c2ccc(OCc3ccc(Cl)cc3)cc2)oc1N1CCCCCC1	7.2%	?	12.9%	?	.	.
CCc1ccc(N2CC(C(=O)NNC(=O)c3ccc(F)cc3)CC2=O)cc1 (centres undefined)	11.7%	4.4%	-26.2%	1.0%	i	1.7%
